# Measurements: PubChem BioAssay (NCI)
# The panel holds about 83,000 compounds, 20% with a hit somewhere; the sample as a whole holds those more often.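 The endpoint reported here, percent growth, reads 100 for growth as untreated, 0 for no net growth and -100 for all cells dead.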 Values without a mark were called inactive. Calls of active or inactive are those of the source. How the source made its calls: active means growth percent below 10; inactive means the rest.
# Tested on: HL-60(TB) leukemia
# Assay: NCI-60 one-dose screen, 48 h (100 = growth as untreated, 0 = no growth, -100 = all killed)
# Settings: 10 µM unless noted
row,Structure (SMILES),growth
1,S=C(Nc1ccccc1)Nc1ccc(OCc2nc3ccccc3[nH]2)cc1,20.2%
2,Oc1ccc(/C=C2\CCCc3cc4ccc(O)cc4[o+]c32)c(O)c1,33.4%
3,CN(C)CCCNC(=O)c1cc(NC(=O)c2cc(NC(=O)c3ccc(/C=C/c4ccccc4)cc3)cn2C)cn1C,-37.7% (active)
4,CCCCOc1ccc(NC(=O)c2sc3nc(C)ccc3c2N)cc1,46.8%
5,O=C(c1ccc(Cl)cc1)C1[C@H](c2ccccc2Br)[C@@H](c2ccccc2)NC12C(=O)Nc1ccc(Br)cc12 (stereo not given in full),-6.61% (active)
6,Cc1cc(C)nc(NS(=O)(=O)c2ccc(N/C(N)=N/c3nccc(-c4cccs4)n3)cc2)n1,1.77% (active)
7,O=C1/C(=C/C2=Cc3ccccc3OC2)SC(=S)N1c1ccccc1F,87.9%
8,N#Cc1c(-c2ccccc2Cl)cc(-c2c[nH]c3ccccc23)[nH]c1=O,68.4%
9,CCN1C(=O)N(CC)C2NNC(Sc3c(C(=O)O)c4ccccc4n(CC(C)C)c3=O)=NC21 (stereo not given),-53.3% (active)
10,Cn1cc(Nc2ncnc(-c3ccc(N4CCCC4)c(C#N)c3)n2)cn1,49.1%
11,O=C(Nc1ccc(S(=O)(=O)N2CCCCC2)cc1)C(Cl)Cl,120%
12,Cc1ccc(N=Nc2c(N)nn3c(-c4cc5ccccc5oc4=O)ccnc23)cc1,36.4%
13,CCOC(=O)COc1c(OC)c(OC)cc2oc(-c3cccc(C(=O)Nc4ccc(Cl)cc4)c3)cc(=O)c12,97.6%
14,C=CCSc1nnc(-c2ccc(-c3nc4ccccc4[nH]3)cc2)o1,57.6%
15,COc1ccc(-c2cc(-c3ccccc3)c(C#N)c(=O)[nH]2)cc1S(N)(=O)=O,142%
16,O=C(Nc1nc2ccc([N+](=O)[O-])cc2s1)Nc1ccccc1I,-1.54% (active)
17,Cc1ccc2nc(COc3ccc(C(=O)NNC(=O)Nc4ccc(Cl)c(C(F)(F)F)c4)cc3)[nH]c2c1,86.1%
18,CCOc1ccc(-c2c(C#N)c(-c3ccc(Cl)cc3)nc3n[nH]c(-c4ccc(Cl)cc4)c23)cc1OC,4.06% (active)
19,COc1ccc(-c2cc(C(=O)Oc3ccc(C=O)cc3OC)nn2-c2ccc(S(C)(=O)=O)cc2)cc1,86.5%
20,CC(C)CCNC(=O)N/C(N)=N/c1nc2ccccc2s1,55.6%

row,Structure (SMILES),growth
1,COc1ccc(C2=Nc3c(N)nc(N)nc3NC(c3ccc(Oc4nc(Nc5ccc(F)cc5)nc(N(C)C)n4)c(OC)c3)C2)cc1 (stereo not given),32.6%
2,O=C(Cc1c(-c2cccc([N+](=O)[O-])c2)n(-c2ncnc3c2c(-c2ccccc2)c(-c2ccccc2)n3Cc2ccccc2)[nH]c1=O)c1ccc(Cl)c(Cl)c1,11.6%
3,Cc1c(C(=O)NNC(=O)Nc2ccc(Cl)cc2)nnn1-c1ccc(Br)cc1,103%
4,COc1cccc2nc(Nc3cccc(NC(=O)c4ccc(CN5CCN(C)CC5)c(C(F)(F)F)c4)c3)ccc12,-53.1% (active)
5,O=C(c1ccc([N+](=O)[O-])c([N+](=O)[O-])c1O)n1[nH]c(=O)c2ccccc2c1=O,44.6%
6,NCCCCn1c(SCCc2c[nH]c3ccccc23)nnc1-c1ccc2ccccc2n1,-64.6% (active)
7,COc1ccc2[nH]c(=O)c(CSc3ccc(Nc4nccc(-c5ccc(Cl)cc5)n4)cc3)cc2c1,86.1%
8,O=C(c1ccc(F)cc1)C(c1c[nH]c2ccccc12)c1c[nH]c2ccccc12,41.8%
9,Nc1nc(Nc2ccccc2)nn1Cc1c(Cl)cccc1Cl,30%
10,C=C1CC[C@@H]2[C@]3(C)COC(c4cn[nH]c4-c4ccc(OC)cc4)O[C@@H]3CC[C@@]2(C)[C@@H]1C/C=C1/C(=O)OCC1O (stereo not given in full),1.59% (active)
11,COc1ccc(/C=C2\C(=N)N=C(SCc3nc4ccccc4[nH]3)NC2=O)cc1,103%
12,Cc1[nH]nc2ccc3nc(-c4cn[nH]c4C(F)(F)F)c4c(c3c12)CCCC4,-0.0725% (active)
13,COc1ccc(-c2ccnc(SCc3cc4ccccc4[nH]c3=O)n2)cc1,34.1%
14,COc1ccccc1-n1cc(C#N)c(N)c1C(=O)c1ccc(Cl)cc1Cl,1.26% (active)
15,COc1ccc(-c2nc3cc(C)ccc3n2CC(=O)N=Nc2c(O)[nH]c3ccccc23)cc1,8.05% (active)
16,O=c1oc2ccccc2cc1-c1csc(N=Nc2c(O)[nH]c3ccc(Br)cc23)n1,99%
17,COc1cc(-c2nc3cc(Cl)c(Cl)cc3[nH]2)ccc1OCc1nnc(-c2cccs2)o1,72%
18,Cc1cc(=O)oc2cc(OCCCCOc3ccc(/C=C/C(=O)Nc4ccccc4[N+](=O)[O-])cc3)ccc12,101%
19,O=C1S/C(=C\c2ccc([N+](=O)[O-])cc2)C(=O)N1CCN1CCCCC1,98.6%
20,COc1ccc(/C=N/NC(=O)Cn2nc(Cc3ccc(OC)cc3)c3onc(C)c3c2=O)cc1,27.6%
